Screens deposited in PubChem BioAssay by National Center for Advancing Translational Sciences (NCATS).
FLuc counter = inhibits or activates purified firefly luciferase, miR-21 counter-screen; P08659; purified FLuc, Km substrates, luminescence inhibition; Potency, µM (top dose mostly 57.5 µM), without a hit: at the top dose activity change, negative = inhibition, usual class: inhibitors; 6.9% of 360,000 active; AID 588342;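 also: plate controls were vehicle for no effect and reference inhibitor for full effect; nearly all actives have a fitted effect of over 55% in size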
Target sequence (P08659 whole entry, looked up): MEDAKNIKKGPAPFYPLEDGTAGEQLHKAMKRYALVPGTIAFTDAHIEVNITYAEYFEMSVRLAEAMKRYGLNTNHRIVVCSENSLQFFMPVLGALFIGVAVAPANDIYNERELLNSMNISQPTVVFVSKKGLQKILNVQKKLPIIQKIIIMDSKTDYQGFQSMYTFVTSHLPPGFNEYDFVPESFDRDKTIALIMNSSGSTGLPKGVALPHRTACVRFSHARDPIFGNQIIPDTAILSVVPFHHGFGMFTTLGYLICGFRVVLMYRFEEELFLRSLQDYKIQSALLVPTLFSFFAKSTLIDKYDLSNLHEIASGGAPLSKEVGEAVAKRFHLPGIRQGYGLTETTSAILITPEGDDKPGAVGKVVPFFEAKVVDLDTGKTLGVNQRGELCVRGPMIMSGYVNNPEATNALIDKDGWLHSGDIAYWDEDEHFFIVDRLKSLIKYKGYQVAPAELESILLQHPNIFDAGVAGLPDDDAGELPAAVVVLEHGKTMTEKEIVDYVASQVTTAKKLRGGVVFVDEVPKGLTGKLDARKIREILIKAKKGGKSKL
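Purified P. pyralis luciferase (10nM final) with 10uM D-luciferin and 10uM ATP (Km levels) in 50mM Tris acetate pH 7.5, 10mM Mg acetate, 0.01% Tween-20, 0.05% BSA; qHTS 6-point titration, ~60 µM downward; luminescence read.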
ELG1 genotoxic = genotoxicity induction in ELG1-luciferase HEK293T cells; HEK293T ELG1-luciferase reporter, luminescence, 16 h; Potency, µM (highest dose often 46 µM), without a hit: at the highest dose activity change, positive = activation, hits mostly activators; 1.3% of 330,000 active; also: % of control where 0% means no effect; nearly all actives have a fitted effect of over 60% in size
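DMSO vehicle served as control against compound-treated ELG1-luciferase HEK293T cells; exposure lasted 16 hr at 37 °C and 5% CO2, followed by ONE-Glo luminescence detection after 30 min.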
SMN2 splice enh = SMN2 splice variant enhancement. 2.8% of 210,000 active. HEK293 SMN2-luciferase splicing reporter, luminescence, 30-36 h. Potency, µM (titrated, usually from 46.1 µM), for inactives: top-dose activity change, positive = activation, actives largely listed as activators; also: % of control where 0% means no effect; nearly all actives have a fitted effect of over 55% in size
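HEK293 cells carry an SMN2 minigene-luciferase reporter in which exon 7 inclusion puts luciferase in frame. Cells were seeded at 2000 cells/well, attached for 10-12 hours, then exposed to compounds for 30-36 hours at 37C before ONE-Glo luminescence.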
Rab9 prom act = activators of Rab9 promoter; Huh7 Rab9 promoter-luciferase reporter, luminescence, 24 h; 2.8% of 320,000 active; Potency, µM (highest dose often 9.22 µM), for the others: at the highest dose activation, negative = inhibition, most hits filed as activators; also: % of control where 0% means no effect; nearly all actives have a fitted effect of over 60% in size
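Rab9 promoter-driven luciferase in stably transfected Huh7 cells; 1500 cells/well rested 2 h, exposed to compound in DMSO for 24 h at 37 °C, 5% CO2. Luminescence read 10 min after adding luciferase reagent at ambient temperature.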
NPC1 promoter act = NPC1 promoter activation; Huh7 NPC1 promoter luciferase reporter, 24 h; 2.4% of 320,000 active; AID 485313; Potency, µM (highest dose often 9.22 µM), inactives show top-dose activation, actives largely listed as activators; also: % of control where 0% means no effect; nearly all actives have a fitted effect of over 60% in size
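NPC1 promoter–luciferase Huh7 cells; 24 h compound; luminescence.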
Numbers without * were called inactive; [ ] = another dose, or the depositor's remark. An excerpt weighted towards active compounds, which were near 7.5% of everything screened. Calls follow the shape of the dose curve; as a rule, active = well fitted curve in the direction sought with a large enough effect; inconclusive = small, poorly fitted or top-dose-only effect, or another doubt; inactive = no such curve, though single readings can be large; an effect the other way counts as inactive or inconclusive. Potency is read from the fitted curve at half-maximal effect.

Screening COc1ccc(S(=O)(=O)N2CCC(C(=O)NCCC(=O)NC3CC3)CC2)cc1 returned FLuc counter 3%, ELG1 genotoxic 2%, Rab9 prom act 0% and NPC1 promoter act -2%.
NNc1nc(-c2ccccc2)cs1 was read as FLuc counter inconclusive, ELG1 genotoxic inconclusive, SMN2 splice enh -48%, Rab9 prom act 16% and NPC1 promoter act 14%.
`Cc1ncc(CO)c(CNc2ccc(-c3nc4ccccc4[nH]3)cc2)c1O` gave FLuc counter 3.4µM*, ELG1 genotoxic inconclusive, Rab9 prom act 1.6µM* and NPC1 promoter act 1µM*.
O=C(NCC1CCCO1)c1ccc2c(c1)OCO2 (stereo unspecified) was read as FLuc counter 4%, ELG1 genotoxic 10%, SMN2 splice enh -6%, Rab9 prom act 19% and NPC1 promoter act 5%.
For CC(C)(C)C(=O)C1C(=O)c2ccccc2C1=O the results were SMN2 splice enh -5%.
`COc1ccc(-c2nn(-c3ccccc3)cc2/C=N/Nc2ccc(Cl)c(C(=O)O)c2)cc1OC` gave FLuc counter 13µM*, ELG1 genotoxic 10%, Rab9 prom act 1% and NPC1 promoter act 2%.
For CCOC(=O)c1ccc(Nc2cc(-c3ccccc3)nc(C)n2)cc1 the results were FLuc counter -7%.
For Cc1cccc(NC(=O)CSc2cc(C)c3ccccc3n2)c1 the results were FLuc counter -18% and SMN2 splice enh 8.9µM*.
`Nc1ccc(S(=O)(=O)NC2(C(F)(F)F)NC(=O)N(c3ccccc3F)C2=O)cc1` (stereo unspecified) gave FLuc counter 2%, ELG1 genotoxic 5%, Rab9 prom act -2% and NPC1 promoter act 1%.
`Fc1ccccc1/C=N/Nc1nc(-c2ccccn2)nc2ccccc12` gave FLuc counter 9.5µM*, ELG1 genotoxic 9%, Rab9 prom act -28% and NPC1 promoter act -24%.
For COCCN(C(=O)c1cccc(-n2cnnn2)c1)c1c(N)n(CC(C)C)c(=O)[nH]c1=O the results were FLuc counter 0%, ELG1 genotoxic inconclusive, Rab9 prom act -3% and NPC1 promoter act 0%.
For O=C(Nc1csc([N+](=O)[O-])c1)Nc1ccccc1Cl the results were FLuc counter 17µM*, ELG1 genotoxic -6%, Rab9 prom act 15% and NPC1 promoter act 14%.
`COc1ccc(-n2cc(C(=O)Oc3cc(C)cc(C)c3)c3ccccc3c2=O)cc1` gave FLuc counter -1%.
Screening CCOC(=O)C1CCCN(C(=O)c2cc(-c3ccccc3)on2)C1 (stereo unspecified) returned FLuc counter -17%, ELG1 genotoxic inconclusive, SMN2 splice enh 22µM*, Rab9 prom act 4µM* and NPC1 promoter act inconclusive.
Screening c1cncc(-c2nc(-c3ccco3)cs2)c1 returned FLuc counter inconclusive, ELG1 genotoxic 29%, SMN2 splice enh inconclusive, Rab9 prom act 22% and NPC1 promoter act 18%.
`COc1ccc(C(=O)COC(=O)c2ccn(C)n2)cc1` gave FLuc counter 17µM*, ELG1 genotoxic inconclusive, Rab9 prom act inconclusive and NPC1 promoter act 3.5µM*.
Screening O=[N+]([O-])c1cccc2ccc(/C=C/c3ccc(F)cc3)nc12 returned FLuc counter 8.5µM*, ELG1 genotoxic 25%, SMN2 splice enh inconclusive, Rab9 prom act 1% and NPC1 promoter act 20%.
Screening Cc1cc(C)cc(NC(=O)C(Cc2ccccc2)NS(=O)(=O)c2ccc3c(c2)CCC(=O)N3)c1 (stereo unspecified) returned FLuc counter 6% and SMN2 splice enh -4%.
For Cc1ccc(Nc2nc(N)c3ccccc3n2)cc1C the results were FLuc counter 0.54µM*, ELG1 genotoxic inconclusive, Rab9 prom act 0.5µM* and NPC1 promoter act 0.5µM*.
COc1ccc(-c2csc(NC(=O)COC(=O)C3=COCCO3)n2)cc1 was read as FLuc counter 2%, ELG1 genotoxic 15%, SMN2 splice enh 14µM*, Rab9 prom act 4µM* and NPC1 promoter act 3.5µM*.
For O=C1COc2ccc(C(=O)COC(=O)c3ccccc3[N+](=O)[O-])cc2N1 the results were FLuc counter 1.5µM*, ELG1 genotoxic 9%, Rab9 prom act inconclusive and NPC1 promoter act 20%.
`Cc1ccc(C)c(OCCC(=O)NNC(=O)c2cc(C)oc2C)c1` gave FLuc counter 0%, ELG1 genotoxic 0%, Rab9 prom act -1% and NPC1 promoter act -4%.
Screening O=c1c(-c2ccc(F)cc2)coc2cc(O)ccc12 returned FLuc counter 13µM*, ELG1 genotoxic inconclusive, SMN2 splice enh 78%, Rab9 prom act 3.5µM* and NPC1 promoter act 3.2µM*.
`COc1ccc(/C=N/N2CCN(c3ccccc3)CC2)cc1Br` gave FLuc counter -2%, ELG1 genotoxic -3%, Rab9 prom act -1% and NPC1 promoter act 1%.
`c1ccc2c(N3CCNCC3)nc(-c3ccc4c(c3)OCO4)nc2c1` gave SMN2 splice enh -6%.
Cc1cc([N+](=O)[O-])ccc1NC(=O)C(C)N1CCN(c2ccccn2)CC1 (stereo unspecified) was read as FLuc counter 0%, ELG1 genotoxic -10%, Rab9 prom act -7% and NPC1 promoter act -1%.
`O=C(Oc1ccc(Cl)c2cccnc12)c1cccc([N+](=O)[O-])c1` gave FLuc counter inconclusive, ELG1 genotoxic 0%, SMN2 splice enh 6%, Rab9 prom act -3% and NPC1 promoter act -2%.
For CCCCOc1ccc(C(=O)N/N=C/c2cn[nH]c2-c2ccc(OC)c(OC)c2)cc1 the results were FLuc counter 12µM*, ELG1 genotoxic -3%, SMN2 splice enh -1%, Rab9 prom act -3% and NPC1 promoter act -2%.
For CC(C)CSC1=NSC2=NC(=O)/C(=C\c3coc4ccccc4c3=O)C(=N)N12 the results were FLuc counter 17µM*, ELG1 genotoxic 0%, SMN2 splice enh 21%, Rab9 prom act -1% and NPC1 promoter act 1%.
Screening COc1ccc(C(=O)CC(=O)c2ccccc2O)cc1OC returned FLuc counter inconclusive, ELG1 genotoxic inconclusive, SMN2 splice enh inconclusive, Rab9 prom act -4%[1.84 µM] and NPC1 promoter act 11%.
Screening CCOC(=O)c1cc(-c2cccc(C(F)(F)F)c2)nc2nc(SC)[nH]c(=O)c12 returned FLuc counter 12µM*, ELG1 genotoxic -6%, SMN2 splice enh 5%, Rab9 prom act -2% and NPC1 promoter act -2%.
For COC(C(=O)Nc1ccc(C(N)=O)cc1)c1ccccc1 (stereo unspecified) the results were FLuc counter 4%, ELG1 genotoxic -2%, SMN2 splice enh 16µM*, Rab9 prom act -8% and NPC1 promoter act 1%.
